Potency and affinity values are given separately. Calls of active or inactive are those of the source.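 How the source made its calls: active means compounds lowering cell ATP signal with a fitted half-effect dose at most twice the top valid dose; inconclusive means flat curve with 30 to 70% signal loss, or bad fit; inactive means wrong direction, flat within 30%, or weaker than limit.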
Experiment: viability loss in HEK293 kidney cells – cell-based, cherry-picks, set 5, cytotoxicity control, dose response (AID 1053117);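 further: more negative means greater loss of ATP signal and more cytotoxicity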
Conditions: HEK293T viability, CellTiter-Glo ATP luminescence, 72 h; series mostly up to 26 µM; activity change, negative = cytotoxicity: at the top concentration

Row | SMILES | activity change, negative = cytotoxicity
1 | C[C@H]1CN([C@@H](C)CO)C(=O)c2cccc(NC(=O)Nc3ccc(C(F)(F)F)cc3)c2O[C@H]1CN(C)C(=O)Nc1cccc2ccccc12 | -18.4% [at 23.5 µM] (inactive)
2 | COC(=O)C[C@H]1CC[C@@H]2[C@H](COc3ccc(NC(=O)Cc4cccs4)cc3C(=O)N2C)O1 | -0.923% [at 23.5 µM] (inactive)
3 | COC(=O)C[C@H]1CC[C@H]2[C@@H](COc3ccc(NC(=O)Cc4cccs4)cc3C(=O)N2C)O1 | -4.36% (inactive)
4 | CCC(C)(C)NC(=O)C(OC(=O)c1ccco1)c1ccccc1OC (stereo unspecified) | -3.73% (inactive)
5 | Fc1cnc(N2CCN(c3ccccc3)CC2)nc1N1CCN(c2ccccc2)CC1 | -16.1% (inactive)
6 | C[C@H](CO)N1C[C@H](C)[C@@H](CN(C)Cc2ccccc2)Oc2ncc(-c3ccccc3)cc2C1=O | -17.1% (inactive)
7 | CC(C)Cc1nnc(NC(=O)CSc2nc(N)cc(=O)[nH]2)s1 | -11.3% (inactive)
8 | COc1ccccc1N(CC(=O)N(CC(C)C)CC(C)C)S(=O)(=O)c1cccs1 | -12.9% (inactive)
9 | C[C@H](O)C#Cc1ccc2c(c1)O[C@H](CN(C)C)[C@@H](C)CN([C@@H](C)CO)S2(=O)=O | -12.8% (inactive)
10 | COCC(=O)Nc1ccc2c(c1)C(=O)N(C)[C@H]1CC[C@@H](CC(=O)NCc3ccccc3Cl)O[C@@H]1CO2 | -9.24% (inactive)
11 | CN(C)C(=O)c1ccc(-c2ccc3c(c2)[C@H]2[C@H](CCN2C(=O)c2ccc(F)cc2)[C@H](CO)N3C)cc1 | -0.846% (inactive)
12 | C[C@H](CO)N1C[C@H](C)[C@@H](CN(C)Cc2ccc(-c3ccccc3)cc2)Oc2ccc(NC(=O)CCCN(C)C)cc2C1=O | -13.9% (inactive)
13 | C[C@H]1CN([C@@H](C)CO)C(=O)c2cc(NC(=O)C3CCCCC3)ccc2O[C@H]1CN(C)Cc1ccc(-c2ccccc2)cc1 | -8.49% (inactive)
14 | CSc1ccccc1C(=O)C1CCCN(C(=O)CCc2cccnc2)C1 (stereo unspecified) | -14.4% (inactive)
15 | O=C(OCC(O)C(O)COC(=O)c1ccccc1)c1ccccc1 (stereo unspecified) | -13.8% (inactive)
16 | CN1c2ccc(-c3ccccc3)cc2[C@@H]2[C@@H](CCN2C(=O)CN2CCOCC2)[C@@H]1CO | -13.7% [at 23.5 µM] (inactive)
17 | C[C@H](CO)N1C[C@H](C)[C@@H](CN(C)Cc2ccc(-c3ccccc3)cc2)Oc2ccc(NC(=O)C3CCCCC3)cc2C1=O | -16.4% (inactive)
18 | C[C@@H]1CN([C@@H](C)CO)C(=O)c2cc(-c3ccccc3)cnc2O[C@H]1CN(C)C(=O)c1cccc(F)c1 | -16.9% (inactive)
19 | C[C@H](O)C#Cc1ccc2c(c1)O[C@H](CN(C)C)[C@H](C)CN([C@H](C)CO)S2(=O)=O | -8.51% (inactive)
20 | C[C@@H]1CN([C@H](C)CO)C(=O)c2cc(NC(=O)C3CCCCC3)ccc2O[C@@H]1CN(C)Cc1ccc(-c2ccccc2)cc1 | -12.7% (inactive)
21 | COC(=O)c1cn(CC(=O)NCc2ccco2)c2ccccc12 | -15.6% (inactive)
